Experimental data taken from PubChem BioAssay AID1508609 (The Scripps Research Institute Molecular Screening Center, 2020).
Screen size: about 6,700 compounds; fewer than 10 were called active.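 The calls were made as follows: active = mean percent activation across replicates above the confirmation screen cutoff of 4.91%; inactive = the rest.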 A selection follows.

Each compound was assayed against G-protein coupled receptor 151 (Homo sapiens) (UniProt Q8TDV0) (assay: GPR151 activators, triplicate retest, confirmation, cell-based, PathHunter beta-arrestin, luminescence (AID 1508609)). Conditions: GPR151 PathHunter beta-arrestin cells, 90 min, at 11.2 µM, active compounds read high, % of EA-reagent control over plate median.
Chain of G-protein coupled receptor 151 (Homo sapiens) (Q8TDV0 whole entry, looked up): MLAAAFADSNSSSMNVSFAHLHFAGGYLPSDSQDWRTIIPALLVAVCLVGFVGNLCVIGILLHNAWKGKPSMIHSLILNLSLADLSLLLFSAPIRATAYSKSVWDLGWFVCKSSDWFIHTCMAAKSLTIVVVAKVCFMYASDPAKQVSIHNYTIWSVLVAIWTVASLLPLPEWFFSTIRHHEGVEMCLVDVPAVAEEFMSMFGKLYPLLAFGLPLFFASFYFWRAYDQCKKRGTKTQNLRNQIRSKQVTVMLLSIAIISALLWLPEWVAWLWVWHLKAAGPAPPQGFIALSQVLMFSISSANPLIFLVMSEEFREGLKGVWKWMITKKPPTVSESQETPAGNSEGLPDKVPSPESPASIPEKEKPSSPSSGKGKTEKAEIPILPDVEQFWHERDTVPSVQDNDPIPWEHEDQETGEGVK

| SMILES | activation |
| --- | --- |
| c1ccc(NCc2cccc3ccccc23)nc1 | -0.81% (inactive) |
| COc1ccccc1C1C(C(N)=O)=C(C)Nc2nc(CCCO)nn21 (configuration not stated) | -0.72% (inactive) |
| CC1CCN(C(=O)C(NS(=O)(=O)c2ccc3c(c2)oc(=O)n3C)C(C)C)CC1 (configuration not stated) | 0.12% (inactive) |
| Cc1cc(=O)[nH]c(SCC(=O)Nc2cccc3ccccc23)n1 | -0.05% (inactive) |
| COc1cccc(C2SCC(=O)N2c2cccc(C)c2)c1OC (configuration not stated) | 0.31% (inactive) |
| CC(C)(C)C1CCC(=NNC(=O)C(=O)NCCc2ccccc2)CC1 (configuration not stated) | 1.36% (inactive) |
| C#CCOc1ccc(Br)cc1/C=C1\NC(=S)N(C)C1=O | -0.05% (inactive) |
| Cc1ccc(NC(=O)CCn2c(=O)oc3ccccc32)cc1Cl | 0.81% (inactive) |
| C(=N\N1CCN(c2ccccn2)CC1)/C1=C(N2CCOCC2)C(=C/c2ccccc2)/CC1 | 0.86% (inactive) |
| CC(C)(C)C1(O)CCN2C[C@H]3c4ccccc4CCc4cccc(c43)[C@@H]2C1 (some centres not stated) | -0.56% (inactive) |
| CCOCCCNC(=O)NC1CCN(c2nc3ccccc3s2)CC1 | 0.63% (inactive) |
| CCOC(=O)Cc1coc(NC(=O)c2ccc(Cl)cc2)n1 | 1.26% (inactive) |
| CC(C)C(=O)NNS(=O)(=O)c1ccc([N+](=O)[O-])cc1 | -0.02% (inactive) |
| N#Cc1ccc(N2CCN(CCCNC(=O)Nc3ccccc3)CC2)cc1 | -0.19% (inactive) |
| O=C1Cc2cc(S(=O)(=O)Nc3cccc(Cl)c3)cc3c2N1CCC3 | 0.12% (inactive) |
| COc1cccc(NC(=O)CN(C)S(=O)(=O)c2ccc3c(c2)SCC(=O)N3)c1 | -0.01% (inactive) |
| CCNc1nc(NC(C)C)nc(OCCOC(C)=O)n1 | -0.68% (inactive) |
| OCc1ccccc1CNc1ccc(F)cc1 | 0.05% (inactive) |
| COCCNCCOc1ccc(C(C)(C)C)cc1 | -1.21% (inactive) |
| CCN(CC)C1CCN(C(=O)c2cc(COc3ccc4ncccc4c3)on2)C1 (configuration not stated) | -1.18% (inactive) |
| COc1ccc(-c2cc(N)n(S(=O)(=O)c3ccccc3)n2)c(OC)c1 | -0.31% (inactive) |
| COc1cc2nc(-c3ccc4c(c3)C(=O)N(CCC(C)C)C4=O)oc(=O)c2cc1OC | 0.42% (inactive) |
| COc1ccc(Nc2nc(-c3ccc(F)cc3)cs2)c(OC)c1 | -0.04% (inactive) |

| SMILES | activation |
| --- | --- |
| CCCN1C(=O)c2ccc(C(=O)Nc3ccc(C(C)=O)cc3)cc2C1=O | 0.09% (inactive) |
| CC(C(=O)NCCN1CCOCC1)n1c2ccccc2c2cn[nH]c(=O)c21 (configuration not stated) | -0.57% (inactive) |
| c1ccc2sc(-c3cnc4ccc(NC5CCOCC5)nn34)cc2c1 | -1.36% (inactive) |
| O=C(COc1ccc(Br)cc1CO)NCC(F)(F)F | 0.36% (inactive) |
| CCOc1ccc(NC(=O)N2CCN(CC)CC2)cc1 | 0.34% (inactive) |
| CCc1ccc(N2N=C(C)/C(=C\c3ccc(-c4ccc5c(c4)C(=O)NC5=O)o3)C2=O)cc1 | -0.14% (inactive) |
| O=S(=O)(NCc1csc(-c2cccnc2)n1)c1ccc2ccccc2c1 | 0.68% (inactive) |
| CCN1/C(=C/c2ccc3cc(C)ccc3[n+]2CC)Sc2ccc(-c3ccccc3)cc21 | -0.55% (inactive) |
| Cc1ccc(NC(=O)Cn2cc(-c3ccccc3)c(N3CCOCC3)n2)c(C)c1 | -0.77% (inactive) |
| CC1CCCCN1C(=O)c1cc2c(=O)n(C)c3ccccc3c2s1 (configuration not stated) | 0.54% (inactive) |
| COc1cccc(/C=C2/C(=O)NC(=O)N(c3ccccc3F)C2=O)c1 | 0.99% (inactive) |
| COC(=O)c1c(NC(=O)Nc2ccc(Cl)c(Cl)c2)sc2c1CCCC2 | 0.7% (inactive) |
| O=C1NCCN(Cc2ccc(-c3ccccc3)cc2)C1CC(=O)N1CCCCC1 (configuration not stated) | 0.39% (inactive) |
| Cc1ccc(C)c(CN2CCC(n3nccc3NC(=O)C(C)(C)C)CC2)c1 | 0.69% (inactive) |
| CCn1c(COc2ccccc2)nnc1Sc1ccc([N+](=O)[O-])cc1C=O | 0.71% (inactive) |
| Cc1cc(N2CCOCC2)ccc1C=C1C(=O)c2ccccc2C1=O | -0.77% (inactive) |
| COC(=O)c1c(-c2ccccc2)csc1NC(=O)c1ccc(OC)c([N+](=O)[O-])c1 | 0.78% (inactive) |
| Cc1ccc(C(=O)Oc2ccccc2/C=N/N=C2\NC(=O)C(CC(=O)O)S2)cc1 (configuration not stated) | -0.38% (inactive) |
| Cc1ccc(S(=O)(=O)Cn2nnnc2CN2CCN(c3ccccc3F)CC2)cc1 | 1.76% (inactive) |
| CCN(CC)c1nc(Nc2ccccc2)nc(Nc2ccccc2)n1 | -0.22% (inactive) |
| C=CCn1c2ccccc2c2nnc(SCc3[nH]c(=O)[nH]c3C(=O)CCCCC(=O)OCC)nc21 | 1.2% (inactive) |
| COC(=O)c1cc(NC(=O)COc2ccc([N+](=O)[O-])cc2)cc(C(=O)OC)c1 | 0.64% (inactive) |
| CC(C)COC(=O)c1ccc(NC(=O)C2C3C=CC(C3)C2C(=O)O)cc1 (configuration not stated) | 1.05% (inactive) |

| SMILES | activation |
| --- | --- |
| O=C(N/N=C\C=C\c1ccccc1)c1ccccn1 | -0.98% (inactive) |
| COc1ccc(NC(=S)N2CCN(S(=O)(=O)c3ccc(F)cc3)CC2)c(OC)c1 | -0.28% (inactive) |
| Cc1cccn2c(=O)c3cc(C(=O)NC4CCCCC4)c(=N)n(C4CCCCC4)c3nc12 | -0.69% (inactive) |
| OCCC1CN(Cc2ccc3cc(F)ccc3n2)CCN1C1CCCC1 (configuration not stated) | 1.64% (inactive) |
| O=C(Cn1c(=O)n(Cc2ccccc2)c(=O)c2ccccc21)c1ccccc1 | 1.26% (inactive) |
| CCOc1c(Cl)cc(CNCc2ccccc2)cc1OC | -0.5% (inactive) |
| COC(=O)c1oc2ccc(Br)cc2c1NC(C)=O | 0.35% (inactive) |
| O=C(c1ccc(CNS(=O)(=O)c2ccc(Cl)cc2)cc1)N1CCCC1 | 1.92% (inactive) |
| C=CCc1cccc(/C=N/NC(=O)CCC(=O)Nc2ccc(Br)cc2)c1O | -0.44% (inactive) |
| O=C(CN1CCOCC1)Nc1c(Cl)cc(Cl)cc1Cl | 0.82% (inactive) |
| CCOC(=O)c1ccc(NC(=O)c2ncn(-c3ccccc3)n2)cc1 | 0.02% (inactive) |
| Cn1ncc2c(NNC(=O)Cc3cccc4ccccc34)ncnc21 | 0.44% (inactive) |
| CCCCc1ccc(NC(=O)CN2C(=O)C(C)SC(C)C2=O)cc1 (configuration not stated) | 0.42% (inactive) |
| COc1ccc(CCNc2cc(C)nc(Nc3cccc(N(C)C)c3)n2)cc1 | 0.06% (inactive) |
| O=C(Nc1ccc(NC(=O)c2cccc3c(Br)cccc23)cc1)c1ccco1 | 1.13% (inactive) |
| COC(=O)[C@@H]1CC(O)CN1C(=O)C12CC3CC(CC(C3)C1)C2 (some centres not stated) | 0.35% (inactive) |
| CC1=C(C(=O)Nc2cccc(F)c2)C(c2ccccn2)C2=C(CCCC2=O)N1 (configuration not stated) | 0.25% (inactive) |
| NC(=S)N/N=C/c1ccc([N+](=O)[O-])cc1 | -0.11% (inactive) |
| CC(C)C(=O)NC(=S)Nc1ccccc1F | 0.14% (inactive) |
| COc1ccc(C2(NC(=O)CCn3cnc4sc(C)c(C)c4c3=O)CCCCC2)cc1 | 0.69% (inactive) |
| CCC1=C(C)c2cc3nc(C(=O)OCc4ccccc4)c(C)c-3c(C)n2C1C (configuration not stated) | -0.16% (inactive) |
| CCN(CC)C(=O)C1CCCN(c2cc(N)nc(N)n2)C1 (configuration not stated) | -0.11% (inactive) |
| CCC1C(=O)NCCN1Cc1ccc2c(c1)CN(Cc1c[nH]c3ccccc13)CCO2 (configuration not stated) | 1.68% (inactive) |

| SMILES | activation |
| --- | --- |
| CN1C(=O)c2ccc(N3C(=O)c4cccc([N+](=O)[O-])c4C3=O)cc2C1=O | -0.57% (inactive) |
| Cc1ccc[n+](-c2ncnc(N)c2[N+](=O)[O-])c1 | -0.67% (inactive) |
| COc1cccc(-c2ocnc2C(=O)Nc2ccc3nc(-c4cccnc4)oc3c2)c1 | 0.94% (inactive) |
| O=C(c1cc([N+](=O)[O-])ccc1NC1CCCCC1)N1CCOCC1 | -1.3% (inactive) |
| C=CCN1C(=O)CC(C(=O)OC)C12CCN(C1CCN(C(=O)OCC)CC1)CC2 (configuration not stated) | -0.6% (inactive) |
| Cc1cccc(-n2nc3c(c2NC(=O)CCC2CCCCC2)CS(=O)(=O)C3)c1C | 0.42% (inactive) |
| COc1ccc(C2C(C#N)=C(N)Oc3c2c(C)nn3-c2ccccc2)cc1 (configuration not stated) | 0.69% (inactive) |
| CC(=O)c1ccc(NC(=O)c2ccc(CN(c3ccc(C)c(C)c3)S(C)(=O)=O)cc2)cc1 | -0.1% (inactive) |
| CC1CCCC(NCc2c(C(=O)O)n(Cc3ccc(Cl)cc3)c3ccccc23)C1C (configuration not stated) | 0.3% (inactive) |
| Cc1cccc(C)c1-n1c(=S)sc2c(=O)n(-c3cccc(Cl)c3)c(SCC#N)nc21 | 2.02% (inactive) |
| CCCCc1ccc(N=Cc2nc(-c3cccc4ccccc34)oc2O)cc1 | -1.01% (inactive) |
| Cc1ccc(N2C(=O)CC(N3CCN(Cc4ccc(Cl)cc4)CC3)C2=O)cc1Cl (configuration not stated) | 0.04% (inactive) |
| Oc1ccc(Cn2cc[nH]c2=S)cc1 | -0.7% (inactive) |
| CC(C)NC(=O)/C=C/c1ccccc1Cl | -0.37% (inactive) |
| COc1ccc(C(=O)CSc2nc3sc4c(c3c(=O)n2-c2ccc(Cl)cn2)CCCC4)c(F)c1 | -0.67% (inactive) |
| NC(=O)C1CCN(C(=O)c2ccc(-c3ccccc3)cc2)CC1 | -1.12% (inactive) |
| COCCNC(=S)N1CCN(c2ccccc2OC)CC1 | 0.65% (inactive) |
| Cc1ccc(-c2nnc(N3CCOCC3)c3ccccc23)cc1S(=O)(=O)N1CCN(C)CC1 | -0.46% (inactive) |
| CC(C)n1c(=O)[nH]c2c(C(N)=O)nc(-c3ccc(-c4ccccc4)cc3)nc21 | -0.04% (inactive) |
| COc1ccc(OC)c(/C=N/n2nnnc2N)c1 | -0.17% (inactive) |
| O=C(NCc1ccsc1)c1ccc(-n2cccc2)cc1 | 0.53% (inactive) |
| C=CCc1ccccc1OCCN1CCNCC1 | -0.14% (inactive) |
| Cc1ccc(S(=O)(=O)NCC(c2cccnc2)N2CCN(c3ccc(F)cc3)CC2)cc1 (configuration not stated) | -0.45% (inactive) |
